Source: PubChem (National Center for Advancing Translational Sciences (NCATS))
Sampled rows, rich in hits. Any-hit rate of the full collection: about 3.1%.
VDR inh: inhibitors of human vitamin D receptor | P11473 | VDR-SRC2-3 peptide fluorescence polarization, 2 h | Potency, µM, inactives show max response, negative = inhibition, most hits filed as inhibitors | 400,000 compounds, 0.93% hits | AID 504847; also: potency is read from the fitted curve at half-maximal effect; % is scaled to controls: 0 for no effect and ±100 for the full control effect
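Measured by FP: displacement of SRC2-3 coactivator peptide from VDR by library compounds, following a two-hour ambient incubation.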
uPA surface inh: blocks generation of uPA at the cell surface | 330,000 compounds, 0.31% hits | cell surface uPA generation assay, qHTS | Potency, µM (highest dose often 38.3 µM), for inactives: at the top dose activity change, negative = inhibition, most hits filed as inhibitors; active = well fitted inhibition curve with a large enough effect; inconclusive = small, poorly fitted or top-dose-only effect; inactive = no such curve, though single readings can be large or run the other way; tested in mouse RAW 264.7 cells; also: potency is read from the fitted curve at half-maximal effect; % is scaled to controls: 0 for no effect and ±100 for the full control effect; nearly all actives have a fitted effect of over 55% in size
TSHR antag: human thyrotropin receptor antagonism. TSHR-expressing cells, TSH-stimulated cAMP HTRF, 2 h; active compounds read low. activity change, negative = inhibition, % at 11.5 µM. 330,000 compounds, 0.2% hits. AID 504810;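 active = activity change below a set negative limit, meaning inhibition stronger than a set level, cut at about -70% in these data; inconclusive = activity change between two set negative limits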; also: % is scaled to controls: 0 for no effect and ±100 for the full control effect
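Freshly harvested TSHR cells receive pin-tooled compound, then EC80 TSH at 4nM final. After 2 hours at 37 deg C, antibody in lysis buffer and cAMP-d2 are added; 30 minutes at ambient temperature precede the HTRF read.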
PLK1 PBD block: blocks phosphopeptide binding to human PLK1 polo-box domain | P53350 | Plk1 PBD binding of FITC phosphopeptide, fluorescence polarization | Potency, µM, for inactives: max response, negative = inhibition, actives largely listed as inhibitors | 360,000 compounds, 2.8% hits | AID 720504; also: potency is read from the fitted curve at half-maximal effect; series mostly up to about 57 µM; % is scaled to controls: 0 for no effect and ±100 for the full control effect; nearly all actives have a fitted effect of over 65% in size
PTAP TSG101 blk: blocks PTAP/TSG101 interaction to inhibit HIV-1 budding; Potency, µM (highest dose often 115 µM), for the others: at the top dose activity change, negative = inhibition, actives largely listed as inhibitors; Fluorescence polarization, FITC-PTAP peptide / Tsg101 binding; 340,000 tested, under 10 active; active = well fitted inhibition curve with a large enough effect in the main read-out, with a control signal flat, not every such curve was filed as active; inconclusive = small, poorly fitted or top-dose-only effect, or effect the other way, or a change in a side signal; inactive = no such curve, though single readings can be large or run the other way; also: potency is read from the fitted curve at half-maximal effect; % of control where 0% means no effect
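Steps: Tsg101 binding domain dispensed (10 uM final), compounds pinned in DMSO, FITC-labeled PTAP-motif peptide added (50 nM final); after 20 min binding at room temperature, polarization measured.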
* hit, by the source's call; u = inconclusive; x = no result given. Unless noted, calls follow the shape of the dose curve; as a rule, active = well fitted curve in the direction sought with a large enough effect; inconclusive = small, poorly fitted or top-dose-only effect, or another doubt; inactive = no such curve, though single readings can be large; an effect the other way counts as inactive or inconclusive.

SMILES	VDR inh	uPA surface inh	TSHR antag	PLK1 PBD block	PTAP TSG101 blk
COc1cc(/C=N/Nc2nc(N3CCCC3)nc(N3CCCC3)n2)ccc1OCc1ccccc1F	-10%	6%	-71*	-8%	-1%
O=S(=O)(c1ccc2c(c1)OCCO2)N1CCN(c2nc(-c3ccccc3)nc3ccccc23)CC1	9%	x	x	x	x
O=C(c1noc2c1CCCCC2)N1CCN(c2ccc(Cl)cc2)CC1	6%	x	x	x	x
CN(c1ccccc1)c1nc(C#N)nc(N2CCOCC2)n1	-29%	x	x	x	x
Nc1nc(=S)c2[nH]c(=S)[nH]c2[nH]1	-23%	-8%	x	u	-6%
CC1(CCc2ccccc2)NC(=O)N(CC(=O)N2CC(=O)Nc3ccccc32)C1=O (centres undefined)	-2%	-2%	-77*	4%	-1%
COc1cccc(C2C(C(=O)Nc3ccccc3OC)=C(C)Nc3nc4ccccc4n32)c1 (centres undefined)	-12%	x	x	x	x
COc1cc(/C=N/Nc2nc(=O)[nH]nc2C)cc(OC)c1O	12%	0%	-8	21µM*	-2%
CSc1sccc1/C=C(/C#N)C(=O)c1ccco1	u	1%	5	0.84µM*	-3%
CC(C)(C)c1ccc(CN(Cc2ccco2)c2cnc(S(C)(=O)=O)nc2C(=O)Nc2ccc(F)cc2)cc1	25%	x	x	x	x
COc1ccc2c(c1OC)C(=O)OC2Nc1nc(-c2ccc(-c3ccccc3)cc2)cs1 (centres undefined)	-30%	u	2	27µM*	1%
COc1ccc(OC)c(C2=NS(=O)(=O)N(C)C(C(=O)Nc3ccc(C(C)=O)cc3)=C2)c1	-19%	-8%	-8	30µM*	-1%
O=S(=O)(NCCc1csc(-c2ccc(F)cc2)n1)c1ccc(Cl)cc1	10%	x	x	x	x
O=C(O)Cn1c2c(c3ccccc31)CSc1ccc(Cl)cc1-2	u	-1%	-3	13µM*	-7%
Cc1ccc(NC(=O)c2cc(N3C(=O)C=CC3=O)ccc2N2CCOCC2)cc1Cl	45µM*	-6%	-21	4.7µM*	-1%
CCOc1nc(NC2CCCC2)nc(N2CCC(C)CC2)n1	79µM*	1%	11	19µM*	-4%
COc1cc(/C=C/C(=O)OCC(=O)Nc2ccc(S(N)(=O)=O)cc2)ccc1O	-9%	3%	-7	13µM*	-1%
CCCN1C(=O)c2[nH]nc(-c3ccc(F)cc3)c2C1c1ccc(O)c(OCC)c1 (centres undefined)	10%	x	x	x	x
COc1cc2c(cc1OC)C(c1cc([N+](=O)[O-])ccc1O)NCC2 (centres undefined)	-5%	-2%	11	1%	-5%
CCSc1ncc(Cl)c(C(=O)Nc2sc(C(C)=O)c(C)c2C(=O)OC)n1	-2%	x	x	x	x
Cc1ccoc1C(=O)N1CCCCC1C(=O)O (centres undefined)	u	-2%	2	15µM*	1%
CCCCCC1(C)NC(=S)N(c2ccccc2)N1 (centres undefined)	u	0%	10	-10%	-6%
CC1Cc2cc(S(=O)(=O)CCC(=O)Nc3ccc(Cl)cc3F)ccc2N1C(=O)C1CC1 (centres undefined)	-5%	x	x	x	x
O=C(NC(NNc1ccc([N+](=O)[O-])cc1)(C(F)(F)F)C(F)(F)F)c1ccc(Cl)cc1	79µM*	1%	-19	-26%	-6%
C=CCN=c1scc(-c2ccc(F)cc2)n1/N=C/c1ccccn1	-5%	-14%	-36	0%	1%
SMILES	VDR inh	uPA surface inh	TSHR antag	PLK1 PBD block	PTAP TSG101 blk
O=C(NCc1ccccc1Cl)C1CCN(S(=O)(=O)c2ccc(N3CCCC3=O)cc2)CC1	u	u	5	12µM*	0%
CCc1nnc(NS(=O)(=O)c2ccc(NC(=O)Nc3ccc(OC)cc3)cc2)s1	-5%	2%	0	-6%	1%
Cc1ccccc1-n1sc2cc(F)ccc2c1=O	u	-1%	u	1.2µM*	0%
CC(NC(=O)CSc1n[nH]c(-c2ccccc2Cl)n1)c1nc2ccccc2[nH]1 (centres undefined)	7%	x	x	x	x
CCOc1ccccc1NC(=O)C(=O)NCCC1=CCCCC1	-3%	5%	-11	27µM*	-1%
O=C(NCCS(=O)(=O)c1ccc(Cl)cc1)c1ccc(F)cc1	u	2%	-8	21µM*	0%
Cc1nc(-c2ccc(NC(=O)c3ccccc3)cc2)cs1	-10%	2.2µM*	15	-18%	-3%
CSc1cccc(N2CC(C(=O)Nc3cccc(S(=O)(=O)N4CCCC4)c3)CC2=O)c1 (centres undefined)	-2%	-7%	-13	-11%	-5%
